In the supplement of paper PMC4466140:

biological target: AgAbp1; experiment: SPOT peptide array binding signal intensity (averaged, normalized) (arbitrary units (background-subtracted, floor 0; scale differs between SH3 domains)); higher = stronger binding of the SH3 domain to the peptide
Experimental: (§1)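 GST-tagged SH3 domains from S. cerevisiae (Sc), A. gossypii (Ag), C. albicans (Ca) and S. pombe (Sp) were incubated at 10 ug/ml overnight at 4 C on cellulose SPOT membranes carrying 292 synthetic 15-mer peptides mined from the S. cerevisiae proteome (cysteines replaced by serines). Binding was detected with anti-GST antibody, HRP secondary and chemiluminescence, quantified with Genespotter, and reported as normalized spot intensities averaged over biological replicates.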

Binder	SPOT peptide array binding signal intensity
YHSRRHPLALGFKYV	25.5

biological target: AgBbc1; experiment: as above
Experimental: as §1

Binder	SPOT peptide array binding signal intensity
YHSRRHPLALGFKYV	12

biological target: AgBem1-D1; experiment: as above
Experimental: as §1

Binder	SPOT peptide array binding signal intensity
YHSRRHPLALGFKYV	86

biological target: AgBzz1-D1; experiment: as above
Experimental: as §1

Binder	SPOT peptide array binding signal intensity
YHSRRHPLALGFKYV	≤ 0

biological target: AgBzz1-D2; experiment: as above
Experimental: as §1

Binder	SPOT peptide array binding signal intensity
YHSRRHPLALGFKYV	≤ 0

biological target: AgCyk3; experiment: as above
Experimental: as §1

Binder	SPOT peptide array binding signal intensity
YHSRRHPLALGFKYV	4

biological target: AgFus1; experiment: as above
Experimental: as §1

Binder	SPOT peptide array binding signal intensity
YHSRRHPLALGFKYV	566

biological target: AgHof1; experiment: as above
Experimental: as §1

Binder	SPOT peptide array binding signal intensity
YHSRRHPLALGFKYV	19

biological target: AgHse1; experiment: as above
Experimental: as §1

Binder	SPOT peptide array binding signal intensity
YHSRRHPLALGFKYV	187

biological target: AgLsb1; experiment: as above
Experimental: as §1

Binder	SPOT peptide array binding signal intensity
YHSRRHPLALGFKYV	2

biological target: AgLsb4; experiment: as above
Experimental: as §1

Binder	SPOT peptide array binding signal intensity
YHSRRHPLALGFKYV	2

biological target: AgMyo5; experiment: as above
Experimental: as §1

Binder	SPOT peptide array binding signal intensity
YHSRRHPLALGFKYV	3.25

biological target: AgNbp2; experiment: as above
Experimental: as §1

Binder	SPOT peptide array binding signal intensity
YHSRRHPLALGFKYV	41.5

biological target: AgRvs167; experiment: as above
Experimental: as §1

Binder	SPOT peptide array binding signal intensity
YHSRRHPLALGFKYV	7.67

biological target: AgSho1; experiment: as above
Experimental: as §1

Binder	SPOT peptide array binding signal intensity
YHSRRHPLALGFKYV	26

biological target: AgSla1-D1-D2; experiment: as above
Experimental: as §1

Binder	SPOT peptide array binding signal intensity
YHSRRHPLALGFKYV	26

biological target: AgSla1-D3; experiment: as above
Experimental: as §1

Binder	SPOT peptide array binding signal intensity
YHSRRHPLALGFKYV	17

biological target: CaAbp1-D1; experiment: as above
Experimental: as §1

Binder	SPOT peptide array binding signal intensity
YHSRRHPLALGFKYV	156

biological target: CaAbp1-D2; experiment: as above
Experimental: as §1

Binder	SPOT peptide array binding signal intensity
YHSRRHPLALGFKYV	81.5

biological target: CaBbc1; experiment: as above
Experimental: as §1

Binder	SPOT peptide array binding signal intensity
YHSRRHPLALGFKYV	6.75

biological target: CaBem1-D1; experiment: as above
Experimental: as §1

Binder	SPOT peptide array binding signal intensity
YHSRRHPLALGFKYV	121

biological target: CaBzz1-D1; experiment: as above
Experimental: as §1

Binder	SPOT peptide array binding signal intensity
YHSRRHPLALGFKYV	64

biological target: CaBzz1-D2; experiment: as above
Experimental: as §1

Binder	SPOT peptide array binding signal intensity
YHSRRHPLALGFKYV	22

biological target: CaCyk3; experiment: as above
Experimental: as §1

Binder	SPOT peptide array binding signal intensity
YHSRRHPLALGFKYV	4

biological target: CaFus1; experiment: as above
Experimental: as §1

Binder	SPOT peptide array binding signal intensity
YHSRRHPLALGFKYV	630

biological target: CaHof1; experiment: as above
Experimental: as §1

Binder	SPOT peptide array binding signal intensity
YHSRRHPLALGFKYV	4.5

biological target: CaHse1; experiment: as above
Experimental: as §1

Binder	SPOT peptide array binding signal intensity
YHSRRHPLALGFKYV	38.5

biological target: CaLsb1; experiment: as above
Experimental: as §1

Binder	SPOT peptide array binding signal intensity
YHSRRHPLALGFKYV	1.75

biological target: CaLsb4; experiment: as above
Experimental: as §1

Binder	SPOT peptide array binding signal intensity
YHSRRHPLALGFKYV	≤ 0

biological target: CaMyo5; experiment: as above
Experimental: as §1

Binder	SPOT peptide array binding signal intensity
YHSRRHPLALGFKYV	38.5

biological target: CaNbp2; experiment: as above
Experimental: as §1

Binder	SPOT peptide array binding signal intensity
YHSRRHPLALGFKYV	204
QRIRKIPGIPLMSVG	549

biological target: CaRvs167; experiment: as above
Experimental: as §1

Binder	SPOT peptide array binding signal intensity
YHSRRHPLALGFKYV	44
QRIRKIPGIPLMSVG	296

biological target: CaRvs167-3; experiment: as above
Experimental: as §1

Binder	SPOT peptide array binding signal intensity
YHSRRHPLALGFKYV	103
QRIRKIPGIPLMSVG	6.5

biological target: CaSho1; experiment: as above
Experimental: as §1

Binder	SPOT peptide array binding signal intensity
YHSRRHPLALGFKYV	153
QRIRKIPGIPLMSVG	303

biological target: CaSla1-D1-D2; experiment: as above
Experimental: as §1

Binder	SPOT peptide array binding signal intensity
YHSRRHPLALGFKYV	124
QRIRKIPGIPLMSVG	817

biological target: CaSla1-D3; experiment: as above
Experimental: as §1

Binder	SPOT peptide array binding signal intensity
YHSRRHPLALGFKYV	23.5
QRIRKIPGIPLMSVG	38.5

biological target: ScAbp1; experiment: as above
Experimental: as §1

Binder	SPOT peptide array binding signal intensity
YHSRRHPLALGFKYV	54
QRIRKIPGIPLMSVG	99

biological target: ScBbc1; experiment: as above
Experimental: as §1

Binder	SPOT peptide array binding signal intensity
YHSRRHPLALGFKYV	2.75
QRIRKIPGIPLMSVG	32.5

biological target: ScBem1-D1; experiment: as above
Experimental: as §1

Binder	SPOT peptide array binding signal intensity
YHSRRHPLALGFKYV	58
QRIRKIPGIPLMSVG	13.5

biological target: ScBzz1-D1; experiment: as above
Experimental: as §1

Binder	SPOT peptide array binding signal intensity
YHSRRHPLALGFKYV	1.5
QRIRKIPGIPLMSVG	2

biological target: ScBzz1-D2; experiment: as above
Experimental: as §1

Binder	SPOT peptide array binding signal intensity
YHSRRHPLALGFKYV	40.5
QRIRKIPGIPLMSVG	25

biological target: ScCyk3; experiment: as above
Experimental: as §1

Binder	SPOT peptide array binding signal intensity
YHSRRHPLALGFKYV	13.5
QRIRKIPGIPLMSVG	7

biological target: ScFus1; experiment: as above
Experimental: as §1

Binder	SPOT peptide array binding signal intensity
YHSRRHPLALGFKYV	368
QRIRKIPGIPLMSVG	284

biological target: ScHof1; experiment: as above
Experimental: as §1

Binder	SPOT peptide array binding signal intensity
YHSRRHPLALGFKYV	16.5
QRIRKIPGIPLMSVG	2

biological target: ScHse1; experiment: as above
Experimental: as §1

Binder	SPOT peptide array binding signal intensity
YHSRRHPLALGFKYV	480
QRIRKIPGIPLMSVG	553

biological target: ScLsb1; experiment: as above
Experimental: as §1

Binder	SPOT peptide array binding signal intensity
YHSRRHPLALGFKYV	1.5
QRIRKIPGIPLMSVG	9.25

biological target: ScLsb2; experiment: as above
Experimental: as §1

Binder	SPOT peptide array binding signal intensity
YHSRRHPLALGFKYV	6.5
QRIRKIPGIPLMSVG	13

biological target: ScLsb3; experiment: as above
Experimental: as §1

Binder	SPOT peptide array binding signal intensity
YHSRRHPLALGFKYV	≤ 0
QRIRKIPGIPLMSVG	3970

biological target: ScLsb4; experiment: as above
Experimental: as §1

Binder	SPOT peptide array binding signal intensity
YHSRRHPLALGFKYV	12
QRIRKIPGIPLMSVG	349

biological target: ScMyo3; experiment: as above
Experimental: as §1

Binder	SPOT peptide array binding signal intensity
YHSRRHPLALGFKYV	18.8
QRIRKIPGIPLMSVG	≤ 0

biological target: ScMyo5; experiment: as above
Experimental: as §1

Binder	SPOT peptide array binding signal intensity
YHSRRHPLALGFKYV	24.2
QRIRKIPGIPLMSVG	≤ 0

biological target: ScNbp2; experiment: as above
Experimental: as §1

Binder	SPOT peptide array binding signal intensity
YHSRRHPLALGFKYV	102
QRIRKIPGIPLMSVG	672

biological target: ScPex13; experiment: as above
Experimental: as §1

Binder	SPOT peptide array binding signal intensity
YHSRRHPLALGFKYV	10.5
QRIRKIPGIPLMSVG	408

biological target: ScRvs167; experiment: as above
Experimental: as §1

Binder	SPOT peptide array binding signal intensity
YHSRRHPLALGFKYV	31.2
QRIRKIPGIPLMSVG	1160

biological target: ScSho1; experiment: as above
Experimental: as §1

Binder	SPOT peptide array binding signal intensity
YHSRRHPLALGFKYV	592
QRIRKIPGIPLMSVG	1280

biological target: ScSla1-D1-D2; experiment: as above
Experimental: as §1

Binder	SPOT peptide array binding signal intensity
YHSRRHPLALGFKYV	65
QRIRKIPGIPLMSVG	1610

biological target: ScSla1-D3; experiment: as above
Experimental: as §1

Binder	SPOT peptide array binding signal intensity
YHSRRHPLALGFKYV	4.75
QRIRKIPGIPLMSVG	64

biological target: SpAbp1-D1; experiment: as above
Experimental: as §1

Binder	SPOT peptide array binding signal intensity
YHSRRHPLALGFKYV	130
QRIRKIPGIPLMSVG	116

biological target: SpBbc1; experiment: as above
Experimental: as §1

Binder	SPOT peptide array binding signal intensity
YHSRRHPLALGFKYV	8.75
QRIRKIPGIPLMSVG	9.25

biological target: SpBzz1-D1; experiment: as above
Experimental: as §1

Binder	SPOT peptide array binding signal intensity
YHSRRHPLALGFKYV	122
QRIRKIPGIPLMSVG	176

biological target: SpBzz1-D2; experiment: as above
Experimental: as §1

Binder	SPOT peptide array binding signal intensity
YHSRRHPLALGFKYV	2
QRIRKIPGIPLMSVG	5.75

biological target: SpCyk3; experiment: as above
Experimental: as §1

Binder	SPOT peptide array binding signal intensity
YHSRRHPLALGFKYV	3
QRIRKIPGIPLMSVG	5

biological target: SpHof1; experiment: as above
Experimental: as §1

Binder	SPOT peptide array binding signal intensity
YHSRRHPLALGFKYV	42.8
QRIRKIPGIPLMSVG	140

biological target: SpHof1-2; experiment: as above
Experimental: as §1

Binder	SPOT peptide array binding signal intensity
YHSRRHPLALGFKYV	10.8
QRIRKIPGIPLMSVG	51.5

biological target: SpHof1-3; experiment: as above
Experimental: as §1

Binder	SPOT peptide array binding signal intensity
YHSRRHPLALGFKYV	386
QRIRKIPGIPLMSVG	440

biological target: SpHse1; experiment: as above
Experimental: as §1

Binder	SPOT peptide array binding signal intensity
YHSRRHPLALGFKYV	274
QRIRKIPGIPLMSVG	242

biological target: SpLsb1; experiment: as above
Experimental: as §1

Binder	SPOT peptide array binding signal intensity
YHSRRHPLALGFKYV	50.5
QRIRKIPGIPLMSVG	17

biological target: SpLsb4; experiment: as above
Experimental: as §1

Binder	SPOT peptide array binding signal intensity
YHSRRHPLALGFKYV	≤ 0
QRIRKIPGIPLMSVG	3060

biological target: SpMyo1; experiment: as above
Experimental: as §1

Binder	SPOT peptide array binding signal intensity
YHSRRHPLALGFKYV	14.5
QRIRKIPGIPLMSVG	≤ 0

biological target: SpNbp2; experiment: as above
Experimental: as §1

Binder	SPOT peptide array binding signal intensity
YHSRRHPLALGFKYV	53
QRIRKIPGIPLMSVG	359

biological target: SpPex13; experiment: as above
Experimental: as §1

Binder	SPOT peptide array binding signal intensity
YHSRRHPLALGFKYV	52
QRIRKIPGIPLMSVG	22

biological target: SpRvs167; experiment: as above
Experimental: as §1

Binder	SPOT peptide array binding signal intensity
YHSRRHPLALGFKYV	66.2
QRIRKIPGIPLMSVG	1140

biological target: SpSla1-D1-D2; experiment: as above
Experimental: as §1

Binder	SPOT peptide array binding signal intensity
YHSRRHPLALGFKYV	1
QRIRKIPGIPLMSVG	89.5

biological target: SpSla1-D3; experiment: as above
Experimental: as §1

Binder	SPOT peptide array binding signal intensity
YHSRRHPLALGFKYV	23.5
QRIRKIPGIPLMSVG	27
